Results on 15 compounds are retold here after PubChem BioAssay.

The source made the active and inactive calls. Unless noted, how the calls were made is not given here.

The subject of experiment [1] is Wnt5a (protein binding on small-molecule microarray). Put plainly: Wnt5a binders on small-molecule microarray, primary screen, biophysical, 635/667 nm fluorescence (AID 1142).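 Further: fluorescence read at 667 nm with signal to noise per printed feature.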 The settings on record: 635 nm fluorescence, higher = more signal.
The nature of experiment [2]: cell viability in Huh7 cells, primary screen, cytotoxicity control for HCV replication inhibitor project, CellTiter-Glo luminescence, basal, 48 h (AID 1143).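 Further: Huh7 hepatoma cells carrying a hepatitis C replication reporter with no stimulus; test concentration not given here.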 The settings on record: Huh7 HCV replicon, higher = more signal, called active from +8 up or from −8 down. On the technique in general: ATP-based viability assays read luminescence as a measure of living cells.
Experiment [3] can be described thus: P. aeruginosa biofilm formation inhibitors, primary screen, PAO1 strain, BacTiter-Glo luminescence, LB-PBS (AID 1144). The settings on record: 12 h, higher = more signal.
Experiment [4] in a line: CREB reporter modulators without forskolin, primary screen, cell-based, PC12, CRE-LacZ reporter, unstimulated (AID 1145). The settings on record: no forskolin, luminescence, 4.5 h, higher = more signal, called active from +8 up or from −8 down.
The nature of experiment [5]: CREB reporter modulators under forskolin, primary screen, cell-based, PC12, CRE-LacZ reporter, forskolin-stimulated (AID 1146).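 Further: PC12 cells with 6xCRE LacZ reporter stimulated by forskolin 10 µM; beta-galactosidase reporter signal reflecting CREB driven transcription.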 The note with it: luminescence, 4.5 h, higher = more signal, called active from +8 up or from −8 down.
The target in experiment [6] is Streptavidin (Streptomyces avidinii) (UniProt P22629). Put plainly: streptavidin binders on small-molecule microarray, primary screen, artefact control for SMM compound annotation, biophysical, 635/667 nm fluorescence (AID 1147).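 Further: signal reflects streptavidin binding to arrayed compounds as a control protein.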 The settings on record: streptavidin binding, higher = more signal.
Experiment [7] can be described thus: small-molecule binders of probe aInhba, primary screen, biochemical, small-molecule microarray, 635/667 nm fluorescence (AID 1148).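 Further: score merges 667nm spot fluorescence with signal-to-noise for antibody binding to printed compounds.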 The settings on record: higher = more signal.
Experiment [8] addresses Torsin-1A (Homo sapiens) (UniProt O14656). Put plainly: torsin A binders from cell lysate, primary screen, small-molecule microarray, wild-type, 635/667 nm (AID 1149). The note with it: COS7 hTOR1A-WT lysate, 635 nm fluorescence, higher = more signal.
Experiment [9] shares this target. As to the kind of experiment: small-molecule binders of mutant TOR1A in lysate, primary screen, cell lysate, small-molecule microarray, COS7 lysate, 635/667 nm fluorescence (AID 1150).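 Further: score pools 667 nm emission and signal to noise measuring lysate protein binding.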 The settings on record: COS7 hTOR1A mutant lysate, 635 nm fluorescence, higher = more signal.
For experiment [10], the system named is Sonic hedgehog protein (Shh). As to the kind of experiment: small-molecule binders of Shh protein, primary screen, biochemical, small-molecule microarray, 635/667 nm fluorescence (AID 1151).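 Further: Shh protein binding to compounds spotted on small-molecule microarray slides; score combines spot fluorescence intensity with signal-to-noise across triplicate slides.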 The note with it: small-molecule microarray binding, 635 nm fluorescence; higher = more signal.

Streptavidin (Streptomyces avidinii), sequence (P22629 whole entry, looked up): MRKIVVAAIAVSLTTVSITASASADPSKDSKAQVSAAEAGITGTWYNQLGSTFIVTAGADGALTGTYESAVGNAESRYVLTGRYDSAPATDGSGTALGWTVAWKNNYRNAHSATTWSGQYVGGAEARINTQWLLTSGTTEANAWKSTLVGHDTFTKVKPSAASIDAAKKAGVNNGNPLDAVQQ
Torsin-1A (Homo sapiens), sequence (O14656 whole entry, looked up): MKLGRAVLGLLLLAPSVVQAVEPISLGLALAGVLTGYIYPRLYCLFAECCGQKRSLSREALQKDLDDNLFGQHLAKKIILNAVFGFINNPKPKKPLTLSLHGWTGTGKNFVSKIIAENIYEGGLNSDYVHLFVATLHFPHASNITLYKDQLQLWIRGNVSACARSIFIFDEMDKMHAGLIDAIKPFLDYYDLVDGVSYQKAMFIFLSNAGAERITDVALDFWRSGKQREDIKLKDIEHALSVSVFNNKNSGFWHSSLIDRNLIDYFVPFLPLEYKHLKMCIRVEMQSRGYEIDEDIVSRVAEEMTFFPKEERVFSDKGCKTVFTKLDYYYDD

For `CCCCC(O)C1C=CC2C(=O)N(c3ccccc3)C(=O)C2N1Nc1ccccc1` (stereo not given), the composite z-score is -0.152 in experiment [1]; 0.682 in experiment [6]; 0.0278 in experiment [7]; -0.0483 in the experiment with Torsin-1A (Homo sapiens) [8]; 0.0691 with Torsin-1A (Homo sapiens) [9]; -1.35 in experiment [10]. Further, the z-score in experiment [2] was 0.564 (inactive); in [3], -0.279 (inactive); in experiment [4] it was 0.257 (inactive); in [5], 0.875 (inactive).

Turning to `COC(=O)C1=CC(CCCO)=CC(c2cccs2)N(Cc2cc3c(cc2Br)OCO3)C=C1C(=O)OC` (stereo not given), the composite z-score amounted to 0.46 in [1]; 1.99 in [6]; 0.0659 in experiment [7]; 0.565 in the experiment with Torsin-1A (Homo sapiens) [8]; 1.12 with Torsin-1A (Homo sapiens) [9]; 0.322 in experiment [10]. In addition, the z-score in [2] is -1.96 (inactive); in experiment [3] it was 0.587 (inactive); in experiment [4], 0.326 (inactive); in experiment [5] it was 0.458 (inactive).

With `O=C1O[C@H](Cc2ccccc2)[C@@H]2[C@H]3C=CCCC=C3CN2[C@H]1Cc1ccc(O)cc1`, the composite z-score was -0.311 in experiment [1]; -0.0955 in experiment [6]; 0.214 in [7]; -0.2 with Torsin-1A (Homo sapiens) [8]; -0.632 with Torsin-1A (Homo sapiens) [9]; -0.282 in experiment [10]. The z-score in [2] was -0.0514 (inactive); in experiment [3], -0.818 (inactive); in experiment [4], -0.0546 (inactive); in [5], 1.11 (inactive).

Turning to `C=CC1c2cc(O)c(OC)cc2CCN1C` (stereo not given), the composite z-score in experiment [1] was -0.148; in [6], -0.0377; in experiment [7] it was -0.0695; with Torsin-1A (Homo sapiens) [8] it was -0.45; with Torsin-1A (Homo sapiens) [9] it was -0.231; in experiment [10], -0.881. Besides, the z-score in experiment [2] was 0.235 (inactive); in experiment [3], 0.51 (inactive); in experiment [4], 0.182 (inactive); in experiment [5], -0.439 (inactive).

On to `C=C(CCCC)/C(=C/C[C@H](OC(=O)c1ccncc1)c1ccccc1OCCO)c1cc(C(=O)OC)ccc1OC`, for which the composite z-score is -0.0692 in [1]; 0.396 in experiment [6]; 0.0391 in [7]; 0.0152 with Torsin-1A (Homo sapiens) [8]; 0.369 in the experiment with Torsin-1A (Homo sapiens) [9]; 1.43 in [10]. Besides, the z-score is -1.78 (inactive) in experiment [2], -0.402 (inactive) in [3], 11.4 (active) in experiment [4] and 0.179 (inactive) in experiment [5].

With `COC(=O)[C@@]1(Cc2ccccc2)[C@H]2c3cc(C(=O)N4CCCC4)n(Cc4ccc(OC)c(OC)c4)c3C[C@H]2CN1C(=O)c1ccccc1`, the composite z-score was 0.56 in experiment [1]; 0.782 in [6]; 0.715 in experiment [7]; 0.279 with Torsin-1A (Homo sapiens) [8]; 1.18 in the experiment with Torsin-1A (Homo sapiens) [9]; -0.121 in experiment [10]. Also, the z-score in experiment [2] is -1.99 (inactive); in [3], 0.388 (inactive); in experiment [4] it was 0.39 (inactive); in experiment [5], 0.208 (inactive).

Regarding `C[N+](C)(C)CCCC[C@@H]1NC(=O)[C@@H]2C[C@H](C(=O)NCc3ccc(F)cc3)[C@H](c3ccc(O)cc3)N2C1=O`, the composite z-score was -0.176 in experiment [1]; -0.369 in experiment [6]; -0.0963 in [7]; 0.965 with Torsin-1A (Homo sapiens) [8]; 0.729 with Torsin-1A (Homo sapiens) [9]; 1.64 in experiment [10]. Besides, the z-score is -0.0669 (inactive) in [2], -1.22 (inactive) in experiment [3], 0.692 (inactive) in [4] and 0.663 (inactive) in experiment [5].

Regarding `C=CCOC(=O)[C@H]1[C@@H]2C(=O)O[C@@H](c3ccccc3)[C@@H](c3ccccc3)N2[C@@H](c2ccc(OCCOC(=O)[C@@H]3C[C@@H]4C(=O)N[C@@H](CCCCNC(C)=O)C(=O)N4[C@@H]3c3cccc(OCCO)c3)cc2)[C@]12C(=O)Nc1ccccc12`, the composite z-score in experiment [1] was 0.455; in experiment [6] it was -0.35; in experiment [7], -0.0342; with Torsin-1A (Homo sapiens) [8] it was 1.2; with Torsin-1A (Homo sapiens) [9], 1.3; in [10], 1.54. Moreover, the z-score was -0.08 (inactive) in [2], -0.295 (inactive) in experiment [3], -0.118 (inactive) in experiment [4] and -0.656 (inactive) in [5].

Consider `COc1ccc(C(=O)Nc2ccc(CN3C(=O)[C@@]4(O[C@@H](CCn5cc(CCO)nn5)[C@H]([Si](C)(C)c5ccc(OC)cc5)[C@H]4C)c4ccccc43)cc2)cc1`, for which the composite z-score is 0.236 in experiment [1]; 0.421 in experiment [6]; -0.0791 in experiment [7]; 0.671 in the experiment with Torsin-1A (Homo sapiens) [8]; 0.411 with Torsin-1A (Homo sapiens) [9]; 1.4 in experiment [10]. Further, the z-score in [2] is -7.97 (inactive); in experiment [3], 0.173 (inactive); in [4] it was 6.94 (inactive); in experiment [5], -0.632 (inactive).

Regarding `CCOC(=O)C[C@H]1[C@H](OC(=O)Cc2ccc3c(c2)OCO3)[C@@H](NC(=O)c2ccc3ccccc3n2)c2cc(OCCCO)ccc2N1C(=O)Cc1ccc(OC)cc1`, the composite z-score was 0.0586 in [1]; 0.417 in [6]; -0.101 in [7]; 0.509 with Torsin-1A (Homo sapiens) [8]; 0.744 with Torsin-1A (Homo sapiens) [9]; 0.902 in [10]. In addition, the z-score in experiment [2] was -1.01 (inactive); in experiment [3], -0.885 (inactive); in experiment [4] it was 3.29 (inactive); in [5], 0.637 (inactive).

Turning to `CC(C)(C)N1CC=CC23O[C@@H]4/C=C\CCCOC(=O)C4[C@H]2C(=O)N(CCCO)[C@@H]3C1=O` (stereo not given in full), the composite z-score is -0.285 in experiment [1]; -0.773 in experiment [6]; -0.0112 in experiment [7]; 0.585 with Torsin-1A (Homo sapiens) [8]; 0.645 with Torsin-1A (Homo sapiens) [9]; 0.941 in [10]. The z-score in [2] was 0.317 (inactive); in [3], 1.68 (inactive); in experiment [4], -0.0697 (inactive); in [5] it was -0.764 (inactive).

Regarding `Cc1ccc(N2C(=O)c3ccccc3[C@](C)(C(=O)NCCCN(C)C)[C@@H]2c2ccc(CO)cc2)nc1`, the composite z-score in [1] was -0.169; in experiment [6], -0.0986; in [7] it was -0.0983; with Torsin-1A (Homo sapiens) [8], -1.38; with Torsin-1A (Homo sapiens) [9], -1.27; in experiment [10], -1.01. Further, the z-score is 0.368 (inactive) in experiment [2], 0.414 (inactive) in [3], 0.0279 (inactive) in experiment [4] and 0.64 (inactive) in [5].

As for `O=C(NCCN1CCOCC1)[C@@H]1c2ccccc2C(=O)N(Cc2ccccc2C(F)(F)F)[C@H]1c1ccc(CO)cc1`, the composite z-score in experiment [1] is -0.316; in [6] it was -1.12; in experiment [7], -0.224; with Torsin-1A (Homo sapiens) [8] it was -0.691; with Torsin-1A (Homo sapiens) [9], 0.0912; in [10], -0.112. For the same compound, the z-score in experiment [2] was -0.0154 (inactive); in experiment [3] it was 0.151 (inactive); in experiment [4], 0.324 (inactive); in experiment [5], -1.32 (inactive).

As for `C=C1C(=O)C=C2CN(C(=O)c3ccccc3)[C@@](Cc3ccc(OC)cc3)(C(=O)OC)[C@@H]12`, the composite z-score worked out at 0.458 in experiment [1]; 1.72 in experiment [6]; 0.863 in experiment [7]; 0.124 in the experiment with Torsin-1A (Homo sapiens) [8]; 0.319 with Torsin-1A (Homo sapiens) [9]; 0.193 in experiment [10]. The z-score is -3.68 (inactive) in experiment [2], 0.249 (inactive) in [3], 0.387 (inactive) in experiment [4] and 0.2 (inactive) in experiment [5].

Regarding `CCC(CC)C(O)C1C=CC2C(=O)N(c3ccccc3)C(=O)C2N1Nc1ccccc1F` (stereo not given), the composite z-score in [1] was 0.0501; in experiment [6] it was 0.292; in [7], -0.0044; in the experiment with Torsin-1A (Homo sapiens) [8] it was 0.838; with Torsin-1A (Homo sapiens) [9], 0.597; in experiment [10] it was -0.455. For the same compound, the z-score is -1.14 (inactive) in experiment [2], -0.615 (inactive) in experiment [3], -0.62 (inactive) in experiment [4] and 0.492 (inactive) in experiment [5].
